An excerpt weighted towards active compounds, which were near 3% of everything screened.
Tau FP inhib: qHTS for Inhibitors of Tau Fibril Formation, Fluorescence Polarization; 280,000 tested, 0.39% active; Microtubule-associated protein tau (Homo sapiens), P10636; K18 P301L tau heparin fibrillization, Alexa594 FP, 6 h; Potency, µM (doses to about 57.7 µM), for inactives: at the top dose activity, negative = inhibition, usual class: inhibitors; also: nearly all actives have a fitted effect of over 55% in size
Target sequence (P10636 561-689 P618L limits assumed): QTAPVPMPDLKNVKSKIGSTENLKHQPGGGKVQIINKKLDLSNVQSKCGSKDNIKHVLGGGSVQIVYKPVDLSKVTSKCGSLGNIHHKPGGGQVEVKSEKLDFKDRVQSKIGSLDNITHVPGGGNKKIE
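FP of Alexa 594-tau after heparin (20 uM) induction. Substrate: human K18 P301L, 15 uM unlabeled, 0.24 uM labeled. Buffer 100 mM sodium acetate pH 7. 6 hr, 37 C.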
TRb SRC2 PPI: qHTS for Inhibitors of the Interaction of Thyroid Hormone Receptor and Steroid Receptor Coregulator 2; Thyroid hormone receptor beta (Homo sapiens), P10828; TRbeta-SRC2 peptide binding, fluorescence polarization; receptor liganded with 1 µM T3; Potency, µM (top dose mostly 106 µM), for the others: at the highest dose activity change, negative = inhibition, most hits filed as inhibitors; 280,000 tested, 0.065% active; AID 1469, 2008;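 also: plate controls were bound peptide for no effect and peptide without receptor for full effect; nearly all actives have a fitted effect of over 50% in size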
Target sequence (P10828 whole entry, looked up): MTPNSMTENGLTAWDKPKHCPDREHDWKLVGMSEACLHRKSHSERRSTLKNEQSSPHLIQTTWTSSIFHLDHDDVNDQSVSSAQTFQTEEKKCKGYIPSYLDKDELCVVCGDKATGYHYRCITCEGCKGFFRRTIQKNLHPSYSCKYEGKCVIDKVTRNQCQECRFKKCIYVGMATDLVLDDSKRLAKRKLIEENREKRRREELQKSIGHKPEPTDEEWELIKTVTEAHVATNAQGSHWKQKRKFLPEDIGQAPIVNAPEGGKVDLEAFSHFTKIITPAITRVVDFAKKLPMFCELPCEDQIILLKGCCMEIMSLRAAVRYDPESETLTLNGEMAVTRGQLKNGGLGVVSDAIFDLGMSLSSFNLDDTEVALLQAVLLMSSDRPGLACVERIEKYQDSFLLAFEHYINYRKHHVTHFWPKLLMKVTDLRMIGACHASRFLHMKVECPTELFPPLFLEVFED
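Binding of a 20-amino-acid Texas Red SRC2 peptide (20 nM) to TRb ligand-binding domain (0.6 uM) with agonist T3 at 1 uM was followed by fluorescence polarization after a 5 hr room-temperature incubation.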
Tau fluor cs: Counterscreen qHTS for Inhibitors of Tau Fibril Formation, Fluorescence Polarization. 280,000 tested, 0.93% active. AID 1463, 2008. Potency, µM (doses to about 57.7 µM), for inactives: top-dose activity change, negative = decrease. tau K18 P301L Alexa594 fluorescence, heparin fibrillization; also: nearly all actives have a fitted effect of over 55% in size
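Human K18 P301L tau (15 uM unlabeled plus 0.24 uM Alexa 594-labeled, final) in 100 mM sodium acetate pH 7 was mixed with compound and 20 uM heparin and incubated 6 hr at 37 C.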
Tau ThT inhib: qHTS for Inhibitors of Tau Fibril Formation, Thioflavin T Binding; recombinant tau K18 P301L (four-repeat tau fragment), heparin-induced fibrillization, ThT fluorescence; Potency, µM (titrated, usually from 57.4 µM), for the others: at the highest dose activity, negative = inhibition, most hits filed as inhibitors; Microtubule-associated protein tau (Homo sapiens), P10636; 270,000 tested, 2.1% active; AID 1460, 2008; also: nearly all actives have a fitted effect of over 55% in size
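In this qHTS, human K18 P301L tau is incubated with compound and heparin for 6 hr at 37 C, and Thioflavin T fluorescence then reports fibril load.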
TexasRed fluor: Total Fluorescence Counterscreen for Inhibitors of the Interaction of Thyroid Hormone Receptor and Steroid Receptor Coregulator 2 | TRb/SRC2 Texas Red total fluorescence interference | Potency, µM (top dose mostly 106 µM), for inactives: at the highest dose fluorescence change, negative = quenching | 280,000 tested, 0.29% active | AID 1479, 2009; active = well fitted curve in either direction with a large enough effect; inconclusive = small, poorly fitted or top-dose-only effect
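Human TRb ligand-binding domain at 0.6 uM with 20 nM Texas Red SRC2 peptide in Tris buffer containing 1 uM T3 and 5% DMSO, incubated with compound 5 h at ambient temperature. Total fluorescence (555/632 nm) calculated as parallel + 2 × perpendicular.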
Active calls of the source: *; ? = inconclusive; nt = no result shown; ! = repeats disagree; [ ] = dose if it differs, or a comment. Unless noted, calls follow the shape of the dose curve; as a rule, active = well fitted curve in the direction sought with a large enough effect; inconclusive = small, poorly fitted or top-dose-only effect, or another doubt; inactive = no such curve, though single readings can be large; an effect the other way counts as inactive or inconclusive. Unless noted, % is scaled to controls: 0 for no effect and ±100 for the full control effect; potency is read from the fitted curve at half-maximal effect.

SMILES	Tau FP inhib	TRb SRC2 PPI	Tau fluor cs	Tau ThT inhib	TexasRed fluor
O=C(CCn1cnc2onc(-c3ccc(F)cc3)c2c1=O)N1CCN(c2cccc(Cl)c2)CC1	-12%	-5%	?	-7%	1%
Cc1cc(C)nc(N/N=C/c2c[nH]c3ccccc23)n1	17%	2%	-15%	?	0%
CCn1c(CSc2nnc(-c3cccnc3)n2-c2ccccc2C)nc2cc(C(=O)O)ccc21	?	11µM*	14%	?	40µM*[fluorescent]
Cc1nc(Oc2ccccc2C)c2oc3ccccc3c2n1	-14%	-9%	-14%	-8%	0%
COc1cccc(CNS(=O)(=O)c2ccc3[nH]c4c(c3c2)CCCCC4)c1	?	3%	13µM*[quencher]	-9%	-10%
COc1nc(Nc2ccc(O)cc2)nc(OC(C(F)(F)F)C(F)(F)F)n1	7%	-8%	?	4%	-4%
COc1ccc(OC)c(/C=C2\S/C(=N/NC(=O)c3ccc4ccccc4c3)NC2=O)c1	3%	?	?	8.9µM*	?
COc1ccc(/C=N/NC(=O)c2nn(-c3ccccc3)c(=O)c3c(N)scc23)cc1	?	5%	?	14µM*	-20%
Cc1cccc(C)c1NC(=O)c1nc(SC(C)C)ncc1Cl	-3%	-6%	-18%	-11%	-2%
COC(=O)C1=C(C)OC(N)=C(C#N)C1c1ccccc1F (stereo not given)	1%	9%	-7%	-10%	0%
CC(C)Cn1c(=O)c2sccc2n2c(CCCC(=O)Nc3ccc(Cl)cc3)nnc12	-3%	-10%	-23%	2%	-1%
Cc1ccc(NC(=O)c2nn(C)c3c2CS(=O)(=O)c2ccccc2-3)c(Cl)c1	-3%	-8%	-11%	-14%	?
CCOc1ccc(S(=O)(=O)NCc2cccnc2)cc1C	0%	6%	-1%	-4%	3%
Cc1ccc(OCc2nnc(NC(=O)c3ccco3)s2)cc1	5%	-3%	-8%	-10%	-4%
Cc1ccc(CNC(=O)Cn2ccn(-c3ccc(F)cc3)c(=O)c2=O)cc1	?	0%	5%	7%	-5%
CN(C)/C=C1\NC(=S)N(c2ccccc2)C1=O	-3%	-7%	0%	-13%	1%
CCCCN(CC)C(=O)CSc1nc2n[nH]c(C)c2c(=N)n1-c1cccc(Cl)c1	10%	3%	-3%	-11%	-26%
O=c1oc2ccccc2c(N2CCN(c3ccccc3F)CC2)c1CN1CCCC1	4%	4%	-7%	-12%	-2%
CC(=O)OCCNc1cc(SCc2ccco2)c2nonc2c1[N+](=O)[O-]	?	-6%	7.9µM*[quencher]	7.1µM*	-17%
Cc1ccc(C2C(C#N)=C(N)SC(N)=C2C#N)cc1	-8%	-4%	?	?	3%
O=C(O)c1ccc(N=c2oc3cc(O)ccc3cc2C(=O)NCc2ccccc2)cc1	0%	5%	-10%	28µM*	-10%
CC(=O)Nc1ccc2nc(NC(=O)c3ccc([N+](=O)[O-])s3)sc2c1	-6%	2%	?	1.1µM*	?
COc1ccc(-c2csc(Nc3ccc(S(=O)(=O)Nc4cc(C)on4)cc3)n2)cc1C	13%	1%	?	13µM*	-2%
CC1(C)N=C(SCc2ccc(Cl)cc2)c2ccccc2N1	-11%	-1%	10µM*[quencher]	?	-2%
Cc1cccc(N=C2NN=C(c3c(C)[nH]c4ccccc34)CS2)c1	-8%	-8%	-1%	0%	-3%
SMILES	Tau FP inhib	TRb SRC2 PPI	Tau fluor cs	Tau ThT inhib	TexasRed fluor
COc1ccc(NC2=C(NCCO)C(=O)c3ccccc3C2=O)cc1	?	?	?	13µM*	-4%
Cc1cccn2c(=O)c(C(=O)NCCCN3CCCCC3C)c(O)nc12 (stereo not given)	-16%	-1%	-8%	0%	18µM*[quencher]
O=C1/C(=C\c2cccs2)CCC/C1=C/c1cccs1	nt	2%	nt	nt	0%
CCCC(=O)Nc1cc(C(=O)NCc2ccccc2)ccc1S(=O)(=O)c1ccc(Cl)cc1	-3%	-4%	-25%	?	-1%
CN1CCc2c(sc3c2C(=O)NC(c2ccc(C(C)(C)C)cc2)N3)C1 (stereo not given)	?	-6%	-20%	16µM*	20%
COc1ccc2nc(N3CCCCC3)c(/C=C3\SC(=S)NC3=O)cc2c1	-3%	-1%	?	14µM*	0%
N#C/C(=C(/O)c1cc2ccccc2o1)c1nc2ccccc2s1	?	0%	?	6.3µM*	-6%
CCC(=O)N1CCN(c2ccc(Cl)cc2NC(=O)c2ccc(N3CCCC3)c([N+](=O)[O-])c2)CC1	12%	-15%	-10%	?	1%
COc1ccccc1NC(=O)c1c(Nc2ccccc2C)sc(C(=O)Nc2cccc(Cl)c2)c1N	?	5%	?	-7%	1%
Cn1c(=O)c(NCCc2ccccc2)c2c3c(cccc31)C(=O)c1ccccc1-2	-3%	28µM*	-27%	-15%	45µM*[fluorescent]
COc1ccc2c(c1)Cc1sc(NC(=O)c3cccc(Br)c3)nc1-2	-6%	4%	?	4µM*	-2%
CN(C)/C=C1/C=C(c2ccccc2)OC1=O	?	-2%	-23%	40µM*	-6%
CC1(C)C(C=C(Cl)Cl)[C@H]1C(=O)OCc1cccc(Oc2ccccc2)c1 (stereo not given in full)	nt	7%[201 µM]	nt	nt	0%[201 µM]
C=CC(=O)OCCOCC(CC)(COCCOC(=O)C=C)COCCOC(=O)C=C	nt	?	nt	nt	1%[201 µM]
CC(C)(C)c1ccc(C(=O)NC(=S)Nc2nc3c(s2)CCCC3)cc1	-2%	5%	-11%	?	1%
O=C1c2ccccc2C(=O)C12OC2c1ccc(Cl)cc1 (stereo not given)	?	8%	-20%	3.2µM*	-1%
CC(=O)c1ccc(N2CCC(c3cc(-c4ccc(Cl)cc4Cl)n[nH]3)CC2)c([N+](=O)[O-])c1	?	0%	?	13µM*	-2%
Cn1nc(C(=O)NCc2ccccc2Cl)c2c1-c1ccccc1S(=O)(=O)C2	2%	-28%	-2%	-5%	100µM*[quencher]
COc1ccc(/C=N/NC(=O)c2cccc([N+](=O)[O-])c2)cc1OS(=O)(=O)c1ccccc1	-4%	-2%	14µM*[quencher]	-13%	-1%
Cc1cccc(OCc2ccc(-c3nc(C#N)c(N4CCN(c5ccccc5)CC4)o3)o2)c1	-7%	-21%	-21%	-12%	6310µM*[quencher]

Compound activity from PubChem.
